Experimental data from PubChem BioAssay (NCI).
The panel holds about 83,000 compounds, 20% with a hit somewhere; the sample as a whole holds those more often.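 Interpretation: 100, growth as untreated; towards 0, rising growth inhibition; 0, no net growth; 0 to -100, cell death. Compounds scoring below 10 were considered active.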 Values without a mark were called inactive. Activity calls are given as the source filed them.

Columns and labels:
Assay in all cases: NCI-60 one-dose screen, 48 h (100 = growth as untreated, 0 = no growth, -100 = all killed)
Conditions in all cases: 10 µM unless noted
NCI-H23 lung = tested on: NCI-H23 lung
NCI-H322M lung = tested on: NCI-H322M lung
HOP-62 NSCLC = tested on: HOP-62 NSCLC
NCI-H460 lung = tested on: NCI-H460 lung
HOP-92 NSCLC = tested on: HOP-92 NSCLC
A549/ATCC NSCLC = tested on: A549/ATCC NSCLC
786-0 renal = tested on: 786-0 renal
COLO 205 colon = tested on: COLO 205 colon
DU-145 prostate = tested on: DU-145 prostate
NCI-H522 lung = tested on: NCI-H522 lung

Row | Compound | growth (NCI-H23 lung) | growth (NCI-H322M lung) | growth (HOP-62 NSCLC) | growth (NCI-H460 lung) | growth (HOP-92 NSCLC) | growth (A549/ATCC NSCLC) | growth (786-0 renal) | growth (COLO 205 colon) | growth (DU-145 prostate) | growth (NCI-H522 lung)
1 | CC(=Nc1ccccc1)C1=C(O)C(Cc2ccc(F)cc2)NC1=O (stereo unspecified) | 30.7% | 37.5% | 42.7% | 13.4% | 72.4% | 35.9% | 48.2% | -52.1% (active) | 8.32% (active) | –
2 | O=C(N=Nc1c(O)[nH]c2ccccc12)c1oc2ccccc2c1CN1CCN(c2ccccc2)CC1 | -0.112% (active) | 33.2% | 7.31% (active) | -65.3% (active) | -12% (active) | -13.5% (active) | -83.2% (active) | 12.7% | -34.2% (active) | –
3 | O=C(NC1CCCCC1)C(c1cccs1)N(CCc1ccccc1)C(=O)c1ccco1 (stereo unspecified) | 86.1% | 96.5% | 90.6% | 103% | 75.5% | 92.2% | 91.1% | 96.1% | 103% | –
4 | CCCCC1CCc2cccc3c(SCC(=O)N(C)c4ccc(Cl)cc4)cc[n+]1c23 (stereo unspecified) | 98.9% | 110% | 107% | 109% | 127% | 106% | 106% | 108% | 108% | –
5 | Nc1ccc(-c2nc3cc(Oc4ccc(Oc5ccc6[nH]c(-c7ccc(N)cc7)nc6c5)cc4)ccc3[nH]2)cc1 | 78.6% | 118% | 107% | 95.2% | 104% | 96.8% | 92% | 75% | – | –
6 | O=C(Nc1ccc(Br)cc1F)c1cc(Cl)ccc1O | -8.01% (active) | 4.59% (active) | -14% (active) | 3.19% (active) | -18.8% (active) | 8.65% (active) | -6.93% (active) | 24.2% | 11.8% | –
7 | O=c1oc2ccc(Cl)cc2c(=O)n1-c1ccc(Cl)cc1F | -4.79% (active) | 4.88% (active) | -6.42% (active) | 3.59% (active) | -12.9% (active) | 5.46% (active) | 5.1% (active) | 6.93% (active) | 15.3% | –
8 | COC(=O)/C(CCC=C(C)C)=C1\[C@@H](OC(C)=O)C[C@@]2(C)[C@H]1C[C@@H](O)[C@H]1[C@@]3(C)CC[C@H](NCCCNCCCCNCCCN)[C@@H](C)[C@@H]3CC[C@@]12C | 61.4% | 67.9% | 52.1% | 19.4% | 52.6% | 62.1% | 44.8% | 21.6% | 70.5% | –
9 | O=C(/C=C/c1ccc(C(F)(F)F)cc1)c1ccc(Nc2nc(NCCO)nc(Nc3ccc(Cl)cc3)n2)cc1 | 76.4% | 86.1% | 53.2% | 28.7% | 70.5% | 26.6% | -41% (active) | – | 58% | 65.3%
10 | Cc1ccccc1CNC(=O)C1CN(c2ccc(Cl)cc2)N(c2ccc(Cl)cc2)C1=O (stereo unspecified) | 90.6% | 89.1% | 83.2% | 91.4% | 96.9% | 64.4% | 96.7% | – | 99.7% | 68.5%
11 | CSc1nc2c(c(=O)[nH]1)N=C1c3ccccc3C(=O)C1C(c1ccccc1)N2 (stereo unspecified) | 62% | 69.4% | 45.5% | 12.3% | 59.5% | 51.6% | 46% | 33.5% | 75.4% | –
12 | COc1ccc(CSc2nnc(SCC(=O)Nc3ccc(Cl)cc3)s2)cc1 | 80.5% | 65.4% | 89% | 37.6% | 78% | 62.4% | 68.7% | 56.1% | 65.2% | –
13 | Fc1cccc(COc2ccc(Nc3ncnc4onc(-c5ccccc5)c34)cc2)c1 | 18.1% | 23.1% | 33.4% | 2.61% (active) | 46.3% | 19.9% | 8.18% (active) | 8.73% (active) | -29.8% (active) | –
14 | Cc1c(C(=O)OCCO)cc(-c2ccc(Cl)cc2)n1-c1ccc(Cl)cc1Cl | 77.6% | 84.3% | 89.2% | 37.7% | 91.1% | 47.6% | 94.1% | 108% | 62.9% | –
15 | Cc1cccc2c(=O)c3c(sc12)c(NCCCNCCO)nc1ccccc13 | 55% | 63.3% | 41.6% | 19.3% | 29.4% | 39.4% | 52.8% | – | 35% | 58.6%
16 | COc1cccc(/C(C#N)=C/c2nc3c(N4CCOCC4)nc(Cl)nc3n2C)c1 | 25.6% | 63.4% | 35.2% | 17.4% | -66.3% (active) | 29.2% | -69.4% (active) | – | -77.6% (active) | -64.7% (active)
17 | CC(=O)O[C@@H]1/C=C/C(=O)N[C@@H](C)CCC/C=C/[C@@H]2CCC[C@H]21 | 98.2% | 93.2% | 99% | 107% | 92.9% | 108% | 101% | 114% | 112% | –
18 | COc1cc(/C=C/C(=O)c2ccc(Nc3nc(NCCO)nc(N4CCOCC4)n3)cc2)cc(OC)c1OC | 15.7% | 30.9% | 34.3% | -20.8% (active) | 39.7% | 14.4% | 16.9% | – | 17.9% | 24.1%

Row | Compound | growth (NCI-H23 lung) | growth (NCI-H322M lung) | growth (HOP-62 NSCLC) | growth (NCI-H460 lung) | growth (HOP-92 NSCLC) | growth (A549/ATCC NSCLC) | growth (786-0 renal) | growth (COLO 205 colon) | growth (DU-145 prostate) | growth (NCI-H522 lung)
19 | CCOC(=O)c1ccc(N=Cc2sc(=O)[nH]c2O)cc1 | 98% | 101% | 95.4% | 101% | 90.1% | 96.6% | 98.4% | 104% | 103% | –
20 | CCOC(=O)c1cc2c(n1Cc1cccc(OC)c1)-c1oncc1CCC2 | 36.4% | 74.8% | 39.9% | 17.9% | 67.4% | 42.3% | 51.7% | -17.5% (active) | 23.3% | –
21 | N#C/C(=C\c1c(-c2ccccc2)[nH]c2ccccc12)C(=O)c1ccccc1 | 47.9% | 53.3% | 43% | 18.9% | 77.5% | 50.2% | 50.1% | 25.6% | 31.7% | –
22 | Cc1nc(Nc2ccccn2)sc1C(=O)/C=C/c1ccc(Cl)cc1 | 22.7% | 32.1% | 16.4% | 3.86% (active) | 31.8% | 17.2% | 19.7% | -21.5% (active) | 6.68% (active) | –
23 | Cc1c(-c2csc(-n3nc(C(F)(F)F)cc3C(F)(F)F)n2)no[n+]1[O-] | 98.4% | 98.8% | 100% | 98.9% | 96.3% | 95.3% | 97.5% | 112% | 105% | –
24 | Cc1ccc2[nH]c(=O)cc(-n3nncc3Cn3c4ccccc4c4ccccc43)c2c1 | 94.1% | 97.6% | – | 102% | 89.8% | 98.9% | 101% | 116% | 102% | 93.9%
25 | O=C(Nc1ccsc1C(=O)NC1CCCCC1)c1ccc(F)cc1 | 100% | 116% | – | 98.3% | 71.1% | 103% | 101% | 104% | 119% | 108%
26 | Cc1cc(OC(=O)c2ccc([N+](=O)[O-])cc2)nc2[nH]c(=O)sc12 | 103% | 110% | – | 105% | 105% | 103% | 104% | 116% | 111% | 96.8%
27 | CN1C(=O)N(C)C2C1NN=c1s/c(=C\c3ccc([N+](=O)[O-])cc3)c(=O)n12 (stereo unspecified) | 87.3% | 85.4% | – | 32% | 77.6% | 59.9% | 64.4% | 56.7% | 77.4% | 43.6%
28 | NNC(=O)CNC(=O)Nc1n[nH]c(=S)s1 | 100% | 103% | – | 105% | 91.7% | 105% | 103% | 107% | 107% | 88.7%
29 | Cc1ccc(Nc2nc(N)c3ccccc3n2)cc1Cl | 53.8% | 73.5% | – | 56.8% | 54.3% | 48.1% | 80.9% | 54.5% | 45.9% | 41%
30 | CCn1c(SCC(=O)Nc2cc(C(F)(F)F)ccc2Cl)nc2ccccc2c1=O | 70.9% | 78.8% | – | 28.6% | 9.17% (active) | 50.5% | 56.4% | 52.6% | 38.2% | 50.7%
31 | CCOC(=O)c1ccc2[nH]c(-c3ccccc3)cc(=O)c2c1 | 99.7% | 98.2% | – | 101% | 92.5% | 95.7% | 104% | 109% | 103% | 101%
32 | O=c1c2cc(F)ccc2sc2c(Nc3ccncc3)nc3ccccc3c12 | 45.9% | 81.4% | – | -76.7% (active) | 54.5% | -43.8% (active) | -79.8% (active) | – | 4.28% (active) | –
33 | c1ccc2cc3c(Nc4ccc(N5CCOCC5)cc4)ccnc3cc2c1 | 95% | 111% | – | 86.5% | 104% | 85% | 91.6% | 106% | 97.2% | 97.5%
34 | COc1ccc(/C=C2\SC(=Nc3ccccc3)NC2=O)cc1 | 21.6% | -53.9% (active) | – | -79.4% (active) | -64.5% (active) | -74.8% (active) | -92.8% (active) | -94.3% (active) | -50.8% (active) | -85.6% (active)
35 | COc1ccccc1C(=O)/C=C/c1ccccc1 | 83.4% | 86.1% | – | 66.4% | 80.6% | 76.1% | 101% | 117% | 32.1% | 81.8%
36 | Nc1n[nH]c2ccc([C@@H]3Nc4ccc5[nH]ncc5c4[C@H]4[C@H]5CCC(C5)[C@H]43)cc12 | 31.4% | 42.7% | – | 3.93% (active) | 33.7% | 18.5% | 24.1% | 0.265% (active) | 7.74% (active) | -21.4% (active)
